Experimental data taken from PubChem BioAssay (NCI).
About 83,000 compounds went through this panel and 20% of them were active in at least one assay; those are over-represented in the sample as a whole.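 Activity criterion: percent growth below 10, measured after cells in 96-well plates were exposed to a single compound concentration for 48 hours.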 Values without a mark were called inactive. Active and inactive are the calls of the source.

How the values were obtained:
Test in all cases: NCI-60 one-dose screen, 48 h (100 = growth as untreated, 0 = no growth, -100 = all killed)
DU-145 prostate = conditions: 10 µM
MALME-3M melanoma = conditions: 10 µM
MDA-MB-231 breast = conditions: 10 µM
RXF 393 renal = conditions: 10 µM
SF-268 CNS = conditions: 10 µM
SF-295 CNS = conditions: 10 µM
SF-539 CNS = conditions: 10 µM
UACC-257 melanoma = conditions: 10 µM
HCT-15 colon = conditions: 10 µM
HT29 colon = conditions: 10 µM
SNB-75 CNS = conditions: 10 µM
SNB-19 CNS = conditions: 10 µM
U251 CNS = conditions: 10 µM
PC-3 prostate = conditions: 10 µM
SK-MEL-5 melanoma = conditions: 10 µM
UACC-62 melanoma = conditions: 10 µM unless noted
LOX IMVI melanoma = conditions: 10 µM
SK-MEL-28 melanoma = conditions: 10 µM
K-562 leukemia = conditions: 10 µM
M14 melanoma = conditions: 10 µM

| Structure (SMILES) | growth (DU-145 prostate) | growth (MALME-3M melanoma) | growth (MDA-MB-231 breast) | growth (RXF 393 renal) | growth (SF-268 CNS) | growth (SF-295 CNS) | growth (SF-539 CNS) | growth (UACC-257 melanoma) | growth (HCT-15 colon) | growth (HT29 colon) | growth (SNB-75 CNS) | growth (SNB-19 CNS) | growth (U251 CNS) | growth (PC-3 prostate) | growth (SK-MEL-5 melanoma) | growth (UACC-62 melanoma) | growth (LOX IMVI melanoma) | growth (SK-MEL-28 melanoma) | growth (K-562 leukemia) | growth (M14 melanoma) |
| --- | --- | --- | --- | --- | --- | --- | --- | --- | --- | --- | --- | --- | --- | --- | --- | --- | --- | --- | --- | --- |
| CC(C)COC(=O)COC(=O)OCCOCCOC(=O)OCC(=O)OCC(C)C | 95.3% | 104% | 113% | 103% | 93.5% | 115% | 80.5% | 103% | 104% | 101% | 102% | 101% | 94.9% | 94.8% | 101% | 97.6% | 106% | 107% |  |  |
| COc1cc(OC)c2ccc(=O)oc2c1 | 102% | 136% | 93.4% | 123% | 102% | 100% | 106% | 98.1% | 96.4% |  | 85.3% | 99% | 98.8% | 100% | 107% | 95.5% | 96.6% | 115% |  |  |
| CC(C)(C)c1cc(O)c(C(C)(C)C)cc1O | 108% |  | 88.9% |  | 95.8% | 85.7% | 86.1% | 85.6% | 97.9% | 98.3% | 92.7% | 49.2% | 75.2% | 76.3% | 67.8% |  | 98.1% |  | 96.7% | 103% |
| O=C(O)C(c1ccccc1)C(O)c1ccccc1 (stereo unspecified) |  | 117% | 102% | 107% | 105% | 96.5% | 98.4% | 85.7% | 102% | 96.5% | 96.6% | 103% | 91.9% | 92.6% | 94% | 93.6% | 102% | 103% | 100% | 104% |
| O=C(O)CNC(=O)c1ccccc1 |  |  |  |  |  |  |  |  |  |  |  |  | 96.6% |  |  |  |  |  |  |  |
| COc1cc([C@@H]2c3cc4c(cc3[C@H](O)[C@H]3COC(=O)[C@H]23)OCO4)cc(OC)c1OC | -23.9% (active) | 54.2% | 10.1% | 41% | 27.3% | -14.1% (active) | 5.77% (active) | 53.2% | 10.4% | 4.93% (active) | 30.6% | 34.7% | 16.5% | 23.3% | -25% (active) | 40.5% | 22% | 58.8% |  | 6.41% (active) |
| CCCC(=O)c1cc(C)ccc1OC | 119% | 135% | 93.8% | 109% | 96% | 125% | 94.9% | 112% | 100% | 107% | 94.9% | 114% | 115% | 91.3% | 104% | 95.5% | 109% | 105% |  |  |
| O=C(CC(=O)c1ccccc1O)c1ccccc1 | 91.8% | 115% | 91.1% | 103% | 90.7% | 89.5% | 95.5% | 95.7% |  | 87.8% |  | 86.9% | 63.3% | 92.6% | 77.6% | 91% | 76.9% | 99.3% |  | 97.4% |
| O=C(N/N=C/c1ccccc1O)Nc1nn[nH]n1 | 116% |  | 102% |  | 113% | 102% | 96.9% | 104% | 91.1% | 104% | 85.7% | 97.4% | 104% | 95.6% | 99.3% |  | 96.4% | 111% | 128% | 103% |
| O=C(O)CCCc1ccccc1 | 119% | 118% | 117% | 113% | 118% | 110% | 120% | 104% | 101% | 109% | 99.9% | 105% | 95.3% | 99.3% | 108% |  | 102% | 111% |  | 101% |
| Nc1ccccc1C(=O)Nc1ccc(Cl)cc1Cl | 106% |  | 84.4% | 83.7% | 101% |  | 94.4% | 86.5% | 101% | 93.2% | 67.7% | 96.1% | 102% | 78.8% | 107% | 88.7% | 87.9% | 100% |  | 94.7% |
| C[C@@H](c1ccccc1)[C@@H](C(=O)O)c1ccccc1 | 114% |  | 110% |  | 106% | 98.6% | 96.5% | 98.8% | 95.4% | 103% | 88.4% | 92.4% | 93.1% | 94.5% | 98.2% |  | 98.4% | 108% | 110% | 101% |
| CCCNc1ccc(C2=NCCCN2)cc1 | 103% |  | 98.7% |  | 98.9% | 91% | 102% | 99.8% | 97.8% | 96% | 84.2% | 102% | 87.4% | 94.6% | 97.5% |  | 95.1% | 114% | 89.8% | 96.1% |
